High-throughput results from PubChem BioAssay.
Sfp PPTase inh – inhibitors of Bacillus subtilis Sfp phosphopantetheinyl transferase; Q9F4F7; Biochemical Sfp PPTase activity, qHTS; Potency, µM, for inactives: largest response in the series, negative = inhibition, most hits filed as inhibitors; 310,000 compounds, 3.5% hits;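 further: the enzyme is Sfp with the accession as filed and its product quenches rhodamine fluorescence; 0% = enzyme reaction without inhibitor and -100% = no enzyme wells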
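Sfp 15 nM + cpd, 15 min RT; start w/ rhodamine-CoA 5 uM, BHQ-2-YbbR 12.5 uM (final); 50 mM Hepes pH 7.6, 10 mM MgCl2, 0.01% NP-40, 0.01% BSA; read 525/598 nm at 0 and 30 min.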
PLK1 PBD block – inhibitors of human PLK1 polo-box domain binding; P53350; Plk1 PBD binding of FITC phosphopeptide, fluorescence polarization; Potency, µM, inactives show max response, negative = inhibition, usual class: inhibitors; 360,000 compounds, 2.8% hits; AID 720504; further: series mostly up to about 57 µM; nearly all actives have a fitted effect of over 65% in size
Target sequence (P53350 whole entry, looked up, the tested form may be a part): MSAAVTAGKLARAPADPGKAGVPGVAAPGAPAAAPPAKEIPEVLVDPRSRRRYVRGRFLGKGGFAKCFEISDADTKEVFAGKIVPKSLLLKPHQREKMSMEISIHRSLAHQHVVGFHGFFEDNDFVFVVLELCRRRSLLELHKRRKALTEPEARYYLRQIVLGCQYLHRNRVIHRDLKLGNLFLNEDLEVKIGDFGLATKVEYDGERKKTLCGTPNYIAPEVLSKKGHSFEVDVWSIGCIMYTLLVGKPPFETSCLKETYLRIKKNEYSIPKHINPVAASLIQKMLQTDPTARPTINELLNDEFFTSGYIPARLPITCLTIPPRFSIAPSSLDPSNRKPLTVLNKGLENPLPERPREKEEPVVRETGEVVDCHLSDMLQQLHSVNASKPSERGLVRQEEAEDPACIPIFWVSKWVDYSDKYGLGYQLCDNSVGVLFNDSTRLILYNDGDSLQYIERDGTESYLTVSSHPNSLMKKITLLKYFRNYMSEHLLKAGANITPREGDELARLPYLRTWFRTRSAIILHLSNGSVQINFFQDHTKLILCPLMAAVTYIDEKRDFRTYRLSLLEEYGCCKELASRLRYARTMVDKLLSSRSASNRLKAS
RORg inh – ROR gamma (mouse) transcription inhibition; P51450; Drosophila S2 Gal4-RORgamma UAS-luciferase reporter, 20 h; Potency, µM (series often up to 53.6 µM), for the others: at the highest dose activity change, negative = inhibition, most hits filed as inhibitors; 310,000 compounds, 5.4% hits; AID 2551; further: nearly all actives have a fitted effect of over 60% in size
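In this cell-based reporter format, copper sulfate (700 uM final) drives Gal4–ROR gamma fusion expression from a metallothionein promoter in Drosophila Schneider cells; compounds preincubated 1 hr, reporter read after 20 hr at ambient temperature.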
Gal4-VP16 FLuc – inhibits Gal4-VP16 luciferase reporter, ROR gamma counter-screen; 310,000 compounds, 3.5% hits; Drosophila S2 Gal4-VP16 UAS-luciferase, luminescence, 20 h; Potency, µM (highest dose often 53.6 µM), without a hit: top-dose activity, negative = inhibition, hits mostly inhibitors;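 further: Gal4-VP16 expression switched on by copper sulfate through the metallothionein promoter; nearly all actives have a fitted effect of over 50% in size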
ALDH1A1 inh – ALDH1A1 (human) enzyme inhibition; P00352; Purified ALDH1A1, NADH fluorescence, propionaldehyde substrate; Potency, µM (series often up to 75.3 µM), inactives show at the top dose activity, negative = inhibition, usual class: inhibitors; 220,000 compounds, 7.3% hits; AID 1030; active means well fitted inhibition curve with a large enough effect, not every such curve was filed as active; inconclusive means small, poorly fitted or top-dose-only effect, or another doubt; inactive means no such curve, though single readings can be large or run the other way;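 further: plate controls were no enzyme wells and a reference inhibitor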
The depositor's hits bear a star; ? = inconclusive; · = not tested or not shown; [ ] = another dose, or the depositor's remark. Shown are actives, neighbours in structure and some others; about 12% of the full set was active somewhere. Unless noted, the call rests on the fitted dose curve; in most records, active means well fitted curve in the direction sought with a large enough effect; inconclusive means small, poorly fitted or top-dose-only effect, or another doubt; inactive means no such curve, though single readings can be large; an effect the other way counts as inactive or inconclusive. Unless noted, on the % scale 0 is the no-effect control and ±100 the full control effect; potency means the concentration at half of the fitted maximal effect.

SMILES | Sfp PPTase inh | PLK1 PBD block | RORg inh | Gal4-VP16 FLuc | ALDH1A1 inh
CC(C)c1cccc(C(C)C)c1NC(=O)CNCc1ccccc1F | 44.7µM* | -13.9% | 40.2% | -3.8% | -14.9%
COc1ccc(C2=NCCc3cc(OC)c(OC)cc32)cc1 | 16.5% | -2.3% | -27.2% | ? | -10.0%
CCCC[C@@H]1C[C@H]1C(NC(=O)c1cccnc1)c1ccc(-c2ccccc2)cc1 (stereo partly drawn) | 20.9% | · | ? | ? | 0.4%
CSc1nc(N)c2ncn([C@H]3O[C@H](COP(=O)(O)OP(=O)(O)OP(=O)(O)O)[C@@H](O)[C@@H]3O)c2n1 | -6.9% | · | 7.5% | -0.1% | -1.4%
CC(=O)Nc1ccc(S(=O)(=O)NNC(=O)c2cccc(Cl)c2)cc1 | -25.5% | 23.8µM* | 1.8% | -4.7% | -6.2%
O=C(O)/C=C/C(=O)NCCCc1ccccc1 | 14.7% | 26.7µM* | -20.2% | -10.2% | -4.7%
CCOc1ccc(-n2ccnc2SCC(=O)Nc2nnc(C)s2)cc1 | 2.1% | -21.6% | -35.9% | -4.5% | -11.7%
O=C(N/N=C/C=C/c1ccccc1)C(O)c1ccccc1 (stereo not drawn) | · | -9.4% | · | · | ·
CCOc1ccc(C2C(C(=O)c3ccc(C)o3)=C(O)C(=O)N2c2nc(C)c(C(=O)OC)s2)cc1 (stereo not drawn) | 50.1µM* | ? | 1.12µM* | -25.8% | ·
Cc1ccc(/C=C/C(=O)c2cc(Br)ccc2OC(=O)c2ccco2)cc1 | 5.5% | -22.2% | ? | 1.8%[0.365 µM] | ?
CCCS(=O)(=O)NC(=O)C1(C)CCCN(C(=O)c2ccc3ccccc3n2)C1 (stereo not drawn) | · | -4.0% | · | · | ·
CC(=O)C(Sc1nc(N(C)C)nc(N(C)C)n1)C(=O)Nc1ccccc1 (stereo not drawn) | -10.9% | -18.5% | 6.4% | -8.0% | -5.8%
COc1cc([N+](=O)[O-])cc(/C=N/NC(=O)CSc2ccccn2)c1O | 13.9% | -3.1% | 0.631µM* | 6.31µM* | ·
Cc1ccc(C(=O)CSc2nnc(-c3ccco3)n2Cc2ccccc2)cc1 | -14.1% | 2.67µM* | -0.1% | -6.1% | 0.2%
Cc1onc(-c2ccccc2Cl)c1C(=O)N1CCN(c2nc3ccccc3s2)CC1 | -2.9% | -15.2% | 1.6% | -11.8% | 14.1µM*
CCn1cc(CNC(=S)Nc2cccc3ccccc23)cn1 | -18.8% | -12.1% | ? | -73.8% | 6.31µM*
CCc1ccc(-n2c(=O)c3ccccc3n3c(=S)[nH]nc23)cc1 | 44.7µM* | 9.47µM* | -6.6% | 4.7% | ·
O=C(c1ccco1)N1CCC2(CC1)CCN(C(c1ccccc1)c1ccccc1)CC2 | 0.8% | · | 24.1% | -6.9% | 0.6%
COC(=O)N1C(=O)[C@@](c2ccccc2)(C2CCCCC2)N1C(=O)OC | -2.2% | ? | 7.94µM* | -8.1% | ·
O=C(Nc1ccc(F)cc1)C(c1ccccc1OC(F)(F)F)N1CCN(c2cccc(C(F)(F)F)n2)CC1 (stereo not drawn) | · | -22.6% | · | · | ·
O=C(NCc1cccs1)c1ccc(N2CCCCC2)nc1 | -10.3% | -4.9% | -29.5% | 10.0% | 12.6µM*
COc1ccc(CC(=O)N/N=C/C=C/c2cccc([N+](=O)[O-])c2)cc1OC | -8.0% | 5.6% | -4.0% | 16.7% | -18.8%
CCN(Cc1ccncc1)C(=O)c1cc(COc2c(F)cccc2F)on1 | 18.2% | 29.9µM* | 17.2% | 0.0% | ·
O=C(/C=C/c1ccc([N+](=O)[O-])s1)N1CCCCC1 | 8.4% | ? | 11.2µM* | ? | 28.2µM*
CCOC(=O)C1=C(C)C(c2ccccc2OC)NC(=S)N1 (stereo not drawn) | 2.7% | -6.2% | 2.82µM* | 0.0% | 3.55µM*
SMILES | Sfp PPTase inh | PLK1 PBD block | RORg inh | Gal4-VP16 FLuc | ALDH1A1 inh
S=C1SC2(CCCCCC2)NC2=C1CCCCC2 | · | -4.9% | · | · | ·
Cc1nnc(N2C(=O)C(O)=C(C(=O)c3ccco3)C2c2ccc(C(C)C)cc2)s1 (stereo not drawn) | 56.2µM* | -20.1% | 0.9% | ? | -1.3%
CNS(=O)(=O)c1cccc(C(=O)OCC(=O)c2c(N)n(Cc3ccccc3)c(=O)n(C)c2=O)c1 | · | -7.2% | · | · | ·
O=[N+]([O-])c1ccc(COc2cccc(CN3CCCCC3)c2)cc1 | · | -1.9% | · | · | ·
COc1ccccc1CN(Cc1nc2ccccc2c(=O)[nH]1)C(=O)Nc1ccccc1C | -5.7% | -8.3% | 10µM* | ? | ?
Cc1ccc([N+](=O)[O-])cc1N=Nc1c(C)[nH]n(C(N)=S)c1=O | 10.1% | -20.6% | 7.08µM* | 10µM* | ·
O=C(NCc1cccnc1)c1csc([C@@H]2O[C@H](CO)[C@H](O)[C@H](O)[C@H]2O)n1 | · | -1.2% | · | · | ·
O=C(NCc1ccco1)c1cccc(Br)c1 | 70.8µM* | -5.0% | -12.5% | -7.5% | ·
COc1cccc(CNC(=O)C2Cc3ccccc3CN2C(C)=O)c1 (stereo not drawn) | 11.9% | 29.9µM* | 27.9% | 7.4% | ·
COC(=O)CCCC(=O)O | · | · | · | · | 3.4%[13.5 µM]
COc1ccc(CN(C(=S)Nc2ccccc2)C2CC(=O)N(c3ccc(Cl)cc3)C2=O)cc1 (stereo not drawn) | 0.6% | -15.1% | ? | -9.5% | 7.08µM*
CCS(=O)(=O)c1nc(S(=O)(=O)c2ccc(Cl)cc2)c(N2CCc3ccccc3C2)s1 | 9.9% | 0.5% | 20.6% | ? | 1.41µM*
N#C/C(=N\O)c1nc2ccccc2[nH]1 | ? | -3.1% | -22.1% | 0.4% | -8.9%
Cc1ccc(NC(=S)N/N=C/c2ccc(OCCC(C)C)cc2)c(C)c1 | 17.0% | -11.9% | 6.31µM* | 3.16µM* | -1.2%
Cn1c(=O)c2cn(-c3ccc4c(c3)OCCO4)cc2n(C)c1=O | 1.4% | 1.8% | 34.4% | 3.0% | ?
CCNC(=S)NNC(=O)c1csc2c1CCC(C)C2 (stereo not drawn) | 3.4% | -29.0% | ? | -27.0% | -5.9%
NC(=S)N1CCCc2ccccc21 | -7.1% | -2.9% | 6.31µM* | ? | ·
CCNC(=O)COc1ccc(Br)cc1Cl | 18.6% | -11.1% | 30.4% | 28.5% | 6.6%
CC(C)C(c1nnnn1C1CCCC1)N(C)C1CCCCC1 (stereo not drawn) | 3.1% | 0.6% | 6.4% | 0.8% | 28.2µM*
CC1(C)C=Cc2c(cc3occ(-c4ccc5c(c4)OCO5)c(=O)c3c2O)O1 | 16.3% | · | -0.3% | -12.8% | -3.7%
O=C(NCCCN1CCCC1=O)Nc1ccccc1F | 2.1% | -3.3% | 20.6% | -17.6% | ·
O=C(NC(=S)N1CCCc2ccccc21)c1ccccc1 | -1.4% | -17.1% | -31.3% | 2.1% | ?
c1ccc(NCCCNc2ccccc2)cc1 | 2.0% | -7.5% | 18.8% | -7.0% | 20µM*
